This experiment addresses Neuropeptide Y receptor type 1 (Homo sapiens) (UniProt P25929). Briefly: blockade of human NPY-Y1 in cells – counter-screen for NPY-Y2 antagonist project (AID 1256).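 Also: cells challenged with NPY then isoproterenol with cAMP sensed through a CNG channel.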 The settings on record: cell-based NPY-Y1 antagonism counterscreen; at 3.6 µM; active compounds read high.

Usually inhibition stands for the drop in the measured response relative to a control, in per cent.

This is one part of the list. A number with no mark means an inactive call. Rule as the data show it: active = inhibition above about 20%; inactive = the rest.

Neuropeptide Y receptor type 1 (Homo sapiens), sequence (P25929 whole entry, looked up): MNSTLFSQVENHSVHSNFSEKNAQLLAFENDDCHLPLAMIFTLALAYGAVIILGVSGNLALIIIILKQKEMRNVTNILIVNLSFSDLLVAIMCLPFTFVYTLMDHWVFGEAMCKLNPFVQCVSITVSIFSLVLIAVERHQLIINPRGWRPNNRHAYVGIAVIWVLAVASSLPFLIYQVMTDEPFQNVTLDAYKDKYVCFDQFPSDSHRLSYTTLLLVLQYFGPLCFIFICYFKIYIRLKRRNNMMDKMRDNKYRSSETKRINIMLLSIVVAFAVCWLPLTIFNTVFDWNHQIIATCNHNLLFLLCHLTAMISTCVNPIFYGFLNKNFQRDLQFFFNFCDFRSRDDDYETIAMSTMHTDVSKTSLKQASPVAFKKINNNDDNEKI

Take `O=C(COC(=O)c1ccccc1)Nc1ccc(Cl)cc1C(=O)c1ccccc1`: the inhibition was 17.5%.

(Values after PubChem BioAssay AID1256 (The Scripps Research Institute Molecular Screening Center, 2008).)
